Reference: the supplement of paper PMC6555819

Assays:
Assay in all cases: PBM binding z-score (relative to random genomic background probes); higher = stronger binding; sequences stand for … in GC…GCGATTGACAGCGTAGAATGAAGG
[1] = test system: RARb homodimer (NR concentration 270 nM)
Outline: (§1)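 On custom Agilent 4×180K arrays, double-stranded probes with 34-nt variable regions carried direct-repeat seeds, single-nucleotide variants, half-site ablations or random human genomic background. Ligand-free nuclear receptor dimers were applied for 1 h, and binding was read with antibodies against each partner (one per run). Binding z-scores come from regression-normalized fluorescence, with the random background probes as reference.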

[2] = test system: RARg:RXRa (NR concentration 270 nM, RXRa partner concentration 90 nM)
Outline: as §1

[3] = test system: RARg homodimer (NR concentration 270 nM)
Outline: as §1

[4] = test system: RXRa DBDmut IVT, anti-RXR (DBD mutation: RXRa K156A/R161A, NR concentration 90 nM)
Outline: as §1

[5] = test system: RXRa homodimer (NR concentration 180 nM)
Outline: as §1

[6] = test system: THRa:RXRa (NR concentration 90 nM, RXRa partner concentration 90 nM)
Outline: as §1

[7] = test system: THRa homodimer (NR concentration 90 nM)
Outline: as §1

[8] = test system: VDR homodimer (NR concentration 270 nM)
Outline: as §1

Row | Sequence | PBM binding z-score [1] | PBM binding z-score [2] | PBM binding z-score [3] | PBM binding z-score [4] | PBM binding z-score [5] | PBM binding z-score [6] | PBM binding z-score [7] | PBM binding z-score [8]
1 | CCTACTGGGCCATTCTGAGGTCATTGATCATATG | 3.32 | 3.38 | 1.96 | 1.23 | 2.4 | 4.22 | 4.5 | 3.8
2 | AGAATGAGGTTATTGAGATCAGGGAATTGCGGTC | 1.07 | 1.43 | 0.831 | 2.21 | 2.16 | 2.45 | 1.01 | 1.28
3 | CCTAGTTGGTCAAGGTTACACACGCTATAGGTAC | 2.15 | 1.49 | 1.86 | 1.24 | 1.48 | 2.16 | 1.78 | 1.42
4 | ATCTCTAGGTAAGACACAGTTCAGTGAAGAACGC | 1.33 | 0.686 | 0.694 | 0.59 | 0.755 | 0.849 | 0.689 | 1.37
5 | CGTCCAAGGTCAGCAGATCAGTGAAAGCGACGTG | 3.69 | 4.89 | 5.8 | 2.42 | 3.8 | 3.42 | 2.11 | 0.793
6 | GCTAGCAGGCCATTTGGGTCACTCCATGACGGGC | 1.6 | 0.733 | 1.19 | 0.0531 | 0.716 | 1.61 | 0.324 | 0.419
7 | GCTTACGGGTCAAAGGTTCTAGCATGAATAGAAT | 2.69 | 5.33 | 4.79 | 2.09 | 7.13 | 2.7 | -0.332 | 1.55
8 | TAGCCTAGATCATGGGCCAGTATACCACGCGAAC | -0.389 | -0.301 | -0.388 | -0.748 | -0.39 | -0.674 | -0.848 | -0.532
9 | CGAACTAGGTCAGGACAGGACAGTGAAGGATGAT | 2.54 | 2.87 | 4.34 | 0.359 | 1.59 | 3.71 | 1.28 | -0.189
10 | GGAACGACGGCAAAGTTGATAGCATCTGTCGACG | -0.736 | -0.162 | -0.0781 | -0.543 | 0.157 | -0.802 | -1.24 | -0.637
11 | CCAGACAGGTGCAAGGTAACTCAGTCTGGTACGC | -0.106 | -0.306 | -0.108 | 0.584 | 0.00435 | 0.379 | 0.244 | 0.489
12 | CATACAGGGTCAGCTAGGCAAGAGTAGGGACGGC | 2.9 | 4.17 | 4.1 | 1.22 | 4.03 | 2.94 | 1 | 0.693
13 | ATCTCTAGGTAACGTTCAGTGAAAGATCGATAGA | 0.194 | 0.535 | 0.638 | 0.201 | 0.277 | 0.969 | 0.455 | -0.197
14 | TAGCCTAGGTCACTCAGGGGCCAGTATAGAAAGC | 3.61 | 5.91 | 5.25 | 0.581 | 2.94 | 3.17 | 0.528 | 0.664
15 | CAAACTAGGTCAAGAGGTCCAAGTCCGCTTCCCG | 3.2 | 4.03 | 4.37 | 1.42 | 2.65 | 2.55 | 0.871 | 1.74
16 | CCAGACAGGTGAGAAGGTAACTCATCCTCGATTA | 0.437 | 0.511 | 0.745 | 0.48 | 0.529 | 0.505 | 0.345 | -0.146
17 | TTACCAAGATGAAAGGTCGTTGATGCACGCCTTG | 1.55 | 1.58 | 0.973 | 0.753 | 2.49 | 1.27 | -0.262 | 1.53
18 | TAGCCTAGGTCATGCGTGCCAGTATAGTGTCGGC | 3.14 | 3.78 | 3.75 | 0.805 | 2.85 | 2.96 | 1.22 | 0.552
19 | CATCCAGGGTCAGCTAGGCCAGAGTAGGGACGGC | 3.29 | 4.74 | 4.96 | 1.35 | 4.41 | 3.18 | 1.34 | 1.51

Row | Sequence | PBM binding z-score [1] | PBM binding z-score [2] | PBM binding z-score [3] | PBM binding z-score [4] | PBM binding z-score [5] | PBM binding z-score [6] | PBM binding z-score [7] | PBM binding z-score [8]
20 | CAAACTCGGTCACCGGAAGGTCAAAGTCCGCATG | 5.22 | 6.88 | 6.29 | 1.12 | 4.82 | 3.44 | 1.59 | 2.65
21 | CCTAGCAGGCCAATCTTGGTCACTCAAGGCTTGA | 0.0668 | -0.196 | 0.118 | -0.0196 | -0.417 | 0.909 | -0.83 | -0.655
22 | CCTGCTAGGTCATGGTCAGCCAATCTACAGTATG | 3.14 | 3.98 | 4.45 | 1.26 | 3.04 | 3.07 | 1.18 | 0.0846
23 | AGAATGAGGTTATACGTAGATCAGGGAGGAAAGT | 0.93 | 1.79 | 1.27 | 1.87 | 2.27 | 2.24 | 0.817 | 1.09
24 | CGTCCAAGGTCGAGGTCAGTGAAAGAGACTCGAA | 4.16 | 4.8 | 5.32 | 2.57 | 4.65 | 3.93 | 2.42 | 2.96
25 | TGAATGAGGTTAAAGATGAGGGAACGTGGCGTCG | 0.748 | 2.16 | 1.21 | 1.33 | 2.86 | 2.4 | 0.742 | 0.849
26 | GTACCAAGGTGAATAGGTCGTTGACGAGTAGGCG | 1.93 | 2.91 | 1.53 | -0.0525 | 2.19 | 1.92 | 0.438 | 0.14
27 | TCAGACAGGTGTAGGTAACTCAGGTACGCAGTCG | 0.242 | 0.0352 | 0.143 | 1.07 | 0.607 | 0.923 | 0.621 | 0.47
28 | GCTATTAGTTGAATGGGCAACCGAATGATTCTCG | -0.506 | -0.114 | 0.0984 | 0.405 | -0.209 | -0.559 | -0.678 | -0.095
29 | ATACCAAGGTGATCGGGAGGTCGTTGATACTAAC | 1.96 | 2.79 | 0.879 | 0.167 | 1.44 | 2.58 | 1.27 | 1.99
30 | CCTAGCAGGCCAGGGTGACTCAAGCATTTCGCTT | 0.018 | -0.0591 | -0.113 | -0.702 | -0.00102 | 0.244 | -0.395 | -0.814
31 | CCTAGCAGGCCAGGGACACTCAAGCATTTCGCTT | 0.112 | -0.238 | -0.144 | -0.269 | -0.377 | 0.512 | 0.193 | -0.34
32 | ACTAGCAGGCCATGTTTGGGTCACTCAAACAAAG | 1.98 | 2.04 | 1.42 | -0.345 | 0.614 | 2.24 | 1.21 | -0.169
33 | ATATGTAGGTTACATCCGGGTCATACAGGCTATG | 2.77 | 3.85 | 2.26 | 0.757 | 3.05 | 4.01 | 2.3 | 2.26
34 | TGAATGAGTTTAAAGATCAGGGAACGTGGCGTCG | -0.301 | 0.427 | 0.222 | 3.12 | 0.84 | -0.0905 | -0.483 | 2.88
35 | TCGAGTAGGTTACCAATCGGGCATTCAGCTTTCT | 0.187 | 1.32 | 0.199 | -0.0305 | 0.304 | -0.223 | -1.47 | -1.01
36 | CCGACTGGGGCAGAAAGGTCACCATACCATCCGG | 5.15 | 5.42 | 5.69 | -0.33 | 5.7 | 3.2 | 1.38 | 1.86
37 | CCTAGTTGATCAGGAGGTCACACACCGGATATGA | 3.89 | 4.82 | 3.78 | 1.4 | 4.41 | 3.6 | 2.51 | 3.06
38 | TCTAATTGGTCAAAGGTCACACACTCGAAATGCG | 4.96 | 7.28 | 6.41 | 2.51 | 8.16 | 4.13 | 2.44 | 3.16

Row | Sequence | PBM binding z-score [1] | PBM binding z-score [2] | PBM binding z-score [3] | PBM binding z-score [4] | PBM binding z-score [5] | PBM binding z-score [6] | PBM binding z-score [7] | PBM binding z-score [8]
39 | CAACCTAGGTCAGGGCCAGTATAGGAGGAACGTT | 2.7 | 3.49 | 4.18 | 0.0707 | 2.07 | 2.12 | 0.435 | -0.128
40 | GCGACTGGGGCATCAGCAGGTCACCATAACTTAA | 3.25 | 3.79 | 2.47 | -0.121 | 2.14 | 3.02 | 1.44 | 0.619
41 | GGTCGGAGGACAAGGTCAGAGCTTTGTCCGTAGA | 3.33 | 3.31 | 4.24 | 0.467 | 2.46 | 3.12 | 1.85 | 0.993
42 | CATACAGGGTCAGCCAGGCCAGAGTAGGGACGGC | 3.14 | 4.58 | 4.31 | 1.4 | 4.58 | 3.36 | 1.19 | 1.78
43 | GCGACTGGGGCATCGGCAGGTTACCATAACTTAA | 1.07 | 1.17 | 0.592 | -0.207 | 0.141 | 1.11 | 0.42 | -0.113
44 | CGTCCAAAGTCATAGGAGGTCAGTGAAGACAGAT | 3.55 | 2.71 | 2.75 | 0.438 | 1.96 | 4.28 | 0.808 | 1.55
45 | GAAACGAGGGCATTCGAGTTGATAGCATGGCGAT | 0.628 | 1.26 | 1.38 | 3.03 | 1.09 | 3.47 | -0.43 | 3.34
46 | CCTTACGGGTCACGAGGTTATAGCGCGACGAGCG | 3.63 | 5.98 | 5.29 | 1.62 | 6.87 | 3.59 | 1.07 | 1.9
47 | GTACCAAGGTGAGTAGGTCGTTGATGAGTAGGCG | 1.15 | 0.89 | 0.657 | -0.673 | 0.551 | 0.995 | 0.258 | 0.112
48 | CCTACTGGGCCAATCAGAGGTCATTGATCATATG | 4.14 | 4.56 | 3.26 | 0.861 | 3.82 | 3.13 | 1.38 | 3.81
49 | CGTACTAGGTCATCCAGGACAGTGAATACATTGA | 3.35 | 3.73 | 4.47 | 2.15 | 2.67 | 3.76 | 2.4 | 1.81
50 | CCTGCTAGGTCAATGGTCAGTTAAAGCAGCTCGC | 3.24 | 3.72 | 4.65 | 1.99 | 2.11 | 2.38 | 0.961 | 0.506
51 | CTCGGAAGGTCGTGCTCAGGTGAGTATACCAAAC | 1.95 | 3.34 | 2.31 | 1.18 | 2.37 | 3.59 | 1.15 | 0.743
52 | ACTAGCAGGCCAAGGGTCACTCATGATTAGTCCG | 3.68 | 4.01 | 3.58 | 0.479 | 4.18 | 2.31 | 0.0224 | 1.07
53 | CCTCTTAGTTGACCATAAGGGCAACCGAAGCTCG | 2.25 | 1.17 | 1.15 | 0.285 | 0.712 | 2.07 | 1.59 | 0.985
54 | TCTCTTAGTTGAAGGGCAACCGACGAGTCCGTTT | 1.22 | 0.587 | 0.371 | 1.52 | 0.71 | 0.283 | 0.0407 | 1.24
55 | AGCATGAGGTTATTAAGATCAGGGAATTGCGGTC | 0.785 | 1.38 | 1.03 | 1.99 | 1.77 | 2.19 | 0.867 | 1.59
56 | ACAGACAGCTGAGTGAAGGTAACTCAGCTGGACG | -0.758 | -0.23 | -0.426 | -0.997 | 0.00757 | -0.178 | -0.586 | -0.66
